Test systems include NCI-H23 lung; NCI-H322M lung; HOP-62 NSCLC; NCI-H460 lung; HOP-92 NSCLC; NCI-H522 lung; A549/ATCC NSCLC; 786-0 renal; COLO 205 colon.
Common to all, as to test: NCI-60 one-dose screen, 48 h (100 = growth as untreated, 0 = no growth, -100 = all killed)
Common to all, as to settings: 10 µM unless noted

Where “and” joins values, the source holds several entries; their conditions need not be identical. Equal values may be shown once. Compounds without any hit were thinned out: in the full panel of roughly 83,000, 20% have a hit.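 Cells were grown in 96-well plates and exposed to the test compound at a single concentration for 48 hours; results are reported as percent growth, with values below 10 considered active.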 Values without a mark were called inactive. Calls of active or inactive are those of the source.

Regarding `O=C(O)c1ccccc1N(CCO)CCCl`, the growth was 99% in the assay on NCI-H23 lung; 90.3% in the assay with NCI-H322M lung; 95.1% with HOP-62 NSCLC; 111% in the assay on NCI-H460 lung; 79.3% with HOP-92 NSCLC; 93.3% in the assay with NCI-H522 lung. In addition, the growth in the assay on A549/ATCC NSCLC is 98.1%; in the assay with 786-0 renal, 107%; in the assay on COLO 205 colon it was 100%.
`N#CC(C#N)=C(C#N)C#N`: the growth in the assay with NCI-H23 lung is 106%; with NCI-H322M lung it was 103%; with HOP-62 NSCLC, 108%; with NCI-H460 lung, 106%; with A549/ATCC NSCLC, 99.9%; with 786-0 renal, 101%. In the assay with COLO 205 colon, the growth was 114%.
For the molecule `COc1ccc2c(c1)c(-c1nc(-c3cn(C)c4ncccc34)cs1)cn2CCCCN1CCOCC1`, the growth was 78.4% in the assay on NCI-H23 lung; 65.9% in the assay on NCI-H322M lung; 30.9% with HOP-62 NSCLC; -31.9% (active) in the assay on NCI-H460 lung; 47.9% with HOP-92 NSCLC; 3.68% (active) with NCI-H522 lung. The results for the growth with A549/ATCC NSCLC, in the assay on 786-0 renal and with COLO 205 colon were 48.3%, -71.7% (active) and -91.7% (active), respectively.
As for `C=C1C(=O)OC2CC3(C)OC3C3OC3C3=CC(OC3=O)C12` (centres undefined), the growth in the assay with NCI-H23 lung is 93.8% and 101%; with NCI-H322M lung, 98.7% and 101%; in the assay with HOP-62 NSCLC, 96.8% and 115%; in the assay on NCI-H460 lung it was 114% and 105%; in the assay on HOP-92 NSCLC it was 9.95% (active); in the assay on NCI-H522 lung, -74.9% (active) and -76.6% (active). Further, the growth was 93.1% and 105% in the assay on A549/ATCC NSCLC; 96% and 108% with 786-0 renal; -77.1% (active) with COLO 205 colon.

For the origin of these results see PubChem BioAssay (NCI).
